Consider 3 molecules from ChEMBL document CHEMBL1961873, “Compounds: GSK PKIS; Assays: Nanosyn kinase panel” (2012).

Each structure is given as a SMILES string.

As a reminder, the inhibition is the drop in the measured response relative to a control, in per cent.

The target in assay [1] is T1, Serine/threonine-protein kinase D2 (Homo sapiens) (UniProt Q9BZL6).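 Also: mean value of PRKD2 inhibition, from the GSK PKIS screening panel.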
T1 sequence (whole entry): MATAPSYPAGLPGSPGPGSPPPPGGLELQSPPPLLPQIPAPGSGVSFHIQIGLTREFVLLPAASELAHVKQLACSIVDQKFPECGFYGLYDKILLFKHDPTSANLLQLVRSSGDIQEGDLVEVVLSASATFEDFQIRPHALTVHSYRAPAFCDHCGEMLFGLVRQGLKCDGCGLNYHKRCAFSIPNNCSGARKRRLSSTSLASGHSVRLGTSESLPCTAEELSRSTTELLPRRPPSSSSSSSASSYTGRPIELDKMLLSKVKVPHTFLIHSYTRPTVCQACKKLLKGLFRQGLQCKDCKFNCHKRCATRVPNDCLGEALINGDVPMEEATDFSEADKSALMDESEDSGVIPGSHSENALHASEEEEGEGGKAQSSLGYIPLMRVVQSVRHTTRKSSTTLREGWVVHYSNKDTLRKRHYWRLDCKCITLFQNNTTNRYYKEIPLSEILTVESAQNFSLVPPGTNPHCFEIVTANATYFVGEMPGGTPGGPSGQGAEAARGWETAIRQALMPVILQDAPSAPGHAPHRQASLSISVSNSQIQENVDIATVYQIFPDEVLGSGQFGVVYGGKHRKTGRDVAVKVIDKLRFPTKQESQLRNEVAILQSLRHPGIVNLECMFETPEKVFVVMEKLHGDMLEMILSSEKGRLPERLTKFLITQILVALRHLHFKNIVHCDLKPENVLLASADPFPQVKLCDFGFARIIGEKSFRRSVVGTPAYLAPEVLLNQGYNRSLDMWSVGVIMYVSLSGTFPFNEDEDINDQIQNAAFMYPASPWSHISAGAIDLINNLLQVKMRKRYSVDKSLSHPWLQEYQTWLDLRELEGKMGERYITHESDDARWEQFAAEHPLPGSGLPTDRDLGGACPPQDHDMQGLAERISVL
The note with it: at 1 µM.

In assay [2] the target is T2, Serine/threonine-protein kinase D3 (Homo sapiens) (UniProt O94806).
T2 sequence (whole entry): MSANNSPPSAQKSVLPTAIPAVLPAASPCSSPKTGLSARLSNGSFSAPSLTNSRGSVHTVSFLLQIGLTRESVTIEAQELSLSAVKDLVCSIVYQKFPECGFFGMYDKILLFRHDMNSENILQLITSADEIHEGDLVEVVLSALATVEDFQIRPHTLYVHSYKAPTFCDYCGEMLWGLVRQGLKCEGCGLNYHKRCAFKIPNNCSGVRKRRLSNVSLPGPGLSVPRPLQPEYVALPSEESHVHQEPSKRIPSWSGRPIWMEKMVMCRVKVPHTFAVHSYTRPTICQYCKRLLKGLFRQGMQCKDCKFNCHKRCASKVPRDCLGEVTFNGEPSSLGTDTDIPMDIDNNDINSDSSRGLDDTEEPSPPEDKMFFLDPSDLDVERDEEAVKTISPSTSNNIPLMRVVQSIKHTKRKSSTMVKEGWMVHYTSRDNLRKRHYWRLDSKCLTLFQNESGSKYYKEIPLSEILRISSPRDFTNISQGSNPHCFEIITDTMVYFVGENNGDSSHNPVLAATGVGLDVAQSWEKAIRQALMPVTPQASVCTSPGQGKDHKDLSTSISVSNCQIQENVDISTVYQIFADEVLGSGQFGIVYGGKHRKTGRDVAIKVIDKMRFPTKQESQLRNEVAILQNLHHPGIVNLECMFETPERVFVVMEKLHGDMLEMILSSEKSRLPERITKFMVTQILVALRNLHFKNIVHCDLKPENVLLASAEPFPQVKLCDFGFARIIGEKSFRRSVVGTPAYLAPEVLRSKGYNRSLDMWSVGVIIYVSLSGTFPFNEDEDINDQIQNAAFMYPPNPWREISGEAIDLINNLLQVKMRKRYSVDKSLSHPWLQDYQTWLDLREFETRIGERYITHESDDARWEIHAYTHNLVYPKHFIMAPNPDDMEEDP
The note with it: at 0.1 µM.

For assay [3], the target named is T2, Serine/threonine-protein kinase D3 (Homo sapiens). The note with it: at 1 µM.
The target of assay [4] is T3, cGMP-dependent protein kinase 1 (Homo sapiens) (UniProt Q13976).
T3 sequence (whole entry): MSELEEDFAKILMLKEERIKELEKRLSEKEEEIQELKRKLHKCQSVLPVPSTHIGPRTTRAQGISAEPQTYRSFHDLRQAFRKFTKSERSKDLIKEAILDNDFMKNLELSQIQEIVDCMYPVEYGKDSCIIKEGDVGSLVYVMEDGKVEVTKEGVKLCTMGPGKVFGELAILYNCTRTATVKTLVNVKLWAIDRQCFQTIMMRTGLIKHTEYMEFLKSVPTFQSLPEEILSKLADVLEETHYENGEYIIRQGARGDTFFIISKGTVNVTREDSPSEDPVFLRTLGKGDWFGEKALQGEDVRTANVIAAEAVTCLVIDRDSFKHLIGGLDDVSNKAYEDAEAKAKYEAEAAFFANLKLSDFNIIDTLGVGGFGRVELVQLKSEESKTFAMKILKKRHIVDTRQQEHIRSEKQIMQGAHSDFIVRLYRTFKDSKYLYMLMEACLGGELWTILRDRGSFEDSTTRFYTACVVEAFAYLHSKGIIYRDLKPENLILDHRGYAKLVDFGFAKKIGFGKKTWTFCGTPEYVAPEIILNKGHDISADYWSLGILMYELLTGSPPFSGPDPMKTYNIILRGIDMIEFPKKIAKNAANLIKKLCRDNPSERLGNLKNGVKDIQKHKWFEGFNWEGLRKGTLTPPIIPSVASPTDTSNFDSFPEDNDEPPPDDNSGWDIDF
To be noted: at 0.1 µM.

The target in assay [5] is T3, cGMP-dependent protein kinase 1 (Homo sapiens). To be noted: at 1 µM.
Assay [6] concerns the target T4, cGMP-dependent protein kinase 2 (Homo sapiens) (UniProt Q13237).
T4 sequence (whole entry): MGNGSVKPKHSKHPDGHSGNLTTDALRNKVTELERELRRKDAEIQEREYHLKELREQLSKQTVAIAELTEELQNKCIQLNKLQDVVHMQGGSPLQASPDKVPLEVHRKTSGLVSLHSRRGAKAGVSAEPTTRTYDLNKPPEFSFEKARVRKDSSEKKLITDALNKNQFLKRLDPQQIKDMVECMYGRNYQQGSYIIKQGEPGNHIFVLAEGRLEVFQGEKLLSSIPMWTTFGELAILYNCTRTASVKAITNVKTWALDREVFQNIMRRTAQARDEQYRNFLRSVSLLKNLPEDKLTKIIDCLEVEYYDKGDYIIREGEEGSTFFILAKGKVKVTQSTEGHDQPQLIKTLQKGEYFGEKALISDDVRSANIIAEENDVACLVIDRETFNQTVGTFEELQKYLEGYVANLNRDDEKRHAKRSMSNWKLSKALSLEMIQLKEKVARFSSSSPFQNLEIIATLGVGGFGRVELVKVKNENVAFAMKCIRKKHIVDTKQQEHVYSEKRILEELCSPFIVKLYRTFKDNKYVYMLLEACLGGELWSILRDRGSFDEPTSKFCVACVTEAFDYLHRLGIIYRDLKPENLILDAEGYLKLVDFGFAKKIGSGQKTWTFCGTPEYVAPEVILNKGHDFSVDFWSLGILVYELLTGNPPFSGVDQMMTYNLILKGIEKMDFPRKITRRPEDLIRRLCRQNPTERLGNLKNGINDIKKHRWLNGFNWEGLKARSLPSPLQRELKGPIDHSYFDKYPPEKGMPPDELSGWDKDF
The note with it: at 0.1 µM.

Assay [7] concerns the target T4, cGMP-dependent protein kinase 2 (Homo sapiens). To be noted: at 1 µM.
For assay [8], the target named is T5, cAMP-dependent protein kinase catalytic subunit PRKX (Homo sapiens) (UniProt P51817).
T5 sequence (whole entry): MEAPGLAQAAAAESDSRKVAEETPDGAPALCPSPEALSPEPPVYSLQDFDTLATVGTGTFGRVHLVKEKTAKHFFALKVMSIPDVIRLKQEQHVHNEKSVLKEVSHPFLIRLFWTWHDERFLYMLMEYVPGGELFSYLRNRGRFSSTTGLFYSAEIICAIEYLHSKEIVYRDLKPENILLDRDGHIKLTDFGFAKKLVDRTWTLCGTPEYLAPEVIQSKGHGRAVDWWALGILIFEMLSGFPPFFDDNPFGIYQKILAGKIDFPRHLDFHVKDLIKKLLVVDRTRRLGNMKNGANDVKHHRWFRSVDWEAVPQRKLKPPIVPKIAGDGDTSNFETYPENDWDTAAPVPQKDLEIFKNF
To be noted: at 0.1 µM.

Assay [9] has as its target T5, cAMP-dependent protein kinase catalytic subunit PRKX (Homo sapiens). To be noted: at 1 µM.
The target of assay [10] is Rho-associated protein kinase 1 (Homo sapiens) (UniProt Q13464). The note with it: at 0.1 µM.
Rho-associated protein kinase 1 (Homo sapiens), sequence (Q13464 2-1354 limits assumed): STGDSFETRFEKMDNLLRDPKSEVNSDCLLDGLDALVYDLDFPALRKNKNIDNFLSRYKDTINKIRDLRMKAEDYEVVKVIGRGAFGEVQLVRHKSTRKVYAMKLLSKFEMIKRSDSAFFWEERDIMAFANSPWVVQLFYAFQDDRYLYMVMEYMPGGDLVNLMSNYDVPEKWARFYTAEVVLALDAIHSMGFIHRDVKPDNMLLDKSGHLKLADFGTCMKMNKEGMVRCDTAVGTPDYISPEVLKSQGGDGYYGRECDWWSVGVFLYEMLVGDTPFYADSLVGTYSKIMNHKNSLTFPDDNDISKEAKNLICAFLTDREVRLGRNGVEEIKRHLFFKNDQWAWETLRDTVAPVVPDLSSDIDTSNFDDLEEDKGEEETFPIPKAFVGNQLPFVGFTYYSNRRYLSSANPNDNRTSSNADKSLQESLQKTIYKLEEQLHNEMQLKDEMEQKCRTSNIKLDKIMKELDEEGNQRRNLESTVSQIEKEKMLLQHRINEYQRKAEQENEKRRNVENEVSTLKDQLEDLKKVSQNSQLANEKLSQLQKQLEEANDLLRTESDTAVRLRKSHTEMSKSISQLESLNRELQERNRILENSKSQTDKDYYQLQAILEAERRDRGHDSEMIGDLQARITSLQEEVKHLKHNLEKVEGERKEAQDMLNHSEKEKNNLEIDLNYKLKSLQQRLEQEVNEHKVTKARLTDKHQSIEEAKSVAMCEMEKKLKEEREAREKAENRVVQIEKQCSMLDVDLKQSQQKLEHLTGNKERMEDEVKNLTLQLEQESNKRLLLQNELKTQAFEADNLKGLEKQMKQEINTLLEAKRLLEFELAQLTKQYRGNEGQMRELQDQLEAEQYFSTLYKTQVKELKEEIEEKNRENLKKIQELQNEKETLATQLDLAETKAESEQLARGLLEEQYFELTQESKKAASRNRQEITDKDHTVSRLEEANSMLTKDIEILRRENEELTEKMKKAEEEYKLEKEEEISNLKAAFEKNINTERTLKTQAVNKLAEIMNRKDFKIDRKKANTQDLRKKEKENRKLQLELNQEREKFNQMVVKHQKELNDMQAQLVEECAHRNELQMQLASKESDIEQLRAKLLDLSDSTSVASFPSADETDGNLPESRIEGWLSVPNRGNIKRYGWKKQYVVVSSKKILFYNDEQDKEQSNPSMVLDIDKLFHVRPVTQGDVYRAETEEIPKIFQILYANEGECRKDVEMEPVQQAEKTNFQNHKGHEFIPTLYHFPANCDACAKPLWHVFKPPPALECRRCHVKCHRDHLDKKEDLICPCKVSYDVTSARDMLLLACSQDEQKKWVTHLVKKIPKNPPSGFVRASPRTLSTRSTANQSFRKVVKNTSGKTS
For assay [11] the target is unchanged. The note with it: at 1 µM.
The target of assay [12] is Rho-associated protein kinase 2 (Homo sapiens) (UniProt O75116). The note with it: at 0.1 µM.
Rho-associated protein kinase 2 (Homo sapiens), sequence (O75116 whole entry, looked up): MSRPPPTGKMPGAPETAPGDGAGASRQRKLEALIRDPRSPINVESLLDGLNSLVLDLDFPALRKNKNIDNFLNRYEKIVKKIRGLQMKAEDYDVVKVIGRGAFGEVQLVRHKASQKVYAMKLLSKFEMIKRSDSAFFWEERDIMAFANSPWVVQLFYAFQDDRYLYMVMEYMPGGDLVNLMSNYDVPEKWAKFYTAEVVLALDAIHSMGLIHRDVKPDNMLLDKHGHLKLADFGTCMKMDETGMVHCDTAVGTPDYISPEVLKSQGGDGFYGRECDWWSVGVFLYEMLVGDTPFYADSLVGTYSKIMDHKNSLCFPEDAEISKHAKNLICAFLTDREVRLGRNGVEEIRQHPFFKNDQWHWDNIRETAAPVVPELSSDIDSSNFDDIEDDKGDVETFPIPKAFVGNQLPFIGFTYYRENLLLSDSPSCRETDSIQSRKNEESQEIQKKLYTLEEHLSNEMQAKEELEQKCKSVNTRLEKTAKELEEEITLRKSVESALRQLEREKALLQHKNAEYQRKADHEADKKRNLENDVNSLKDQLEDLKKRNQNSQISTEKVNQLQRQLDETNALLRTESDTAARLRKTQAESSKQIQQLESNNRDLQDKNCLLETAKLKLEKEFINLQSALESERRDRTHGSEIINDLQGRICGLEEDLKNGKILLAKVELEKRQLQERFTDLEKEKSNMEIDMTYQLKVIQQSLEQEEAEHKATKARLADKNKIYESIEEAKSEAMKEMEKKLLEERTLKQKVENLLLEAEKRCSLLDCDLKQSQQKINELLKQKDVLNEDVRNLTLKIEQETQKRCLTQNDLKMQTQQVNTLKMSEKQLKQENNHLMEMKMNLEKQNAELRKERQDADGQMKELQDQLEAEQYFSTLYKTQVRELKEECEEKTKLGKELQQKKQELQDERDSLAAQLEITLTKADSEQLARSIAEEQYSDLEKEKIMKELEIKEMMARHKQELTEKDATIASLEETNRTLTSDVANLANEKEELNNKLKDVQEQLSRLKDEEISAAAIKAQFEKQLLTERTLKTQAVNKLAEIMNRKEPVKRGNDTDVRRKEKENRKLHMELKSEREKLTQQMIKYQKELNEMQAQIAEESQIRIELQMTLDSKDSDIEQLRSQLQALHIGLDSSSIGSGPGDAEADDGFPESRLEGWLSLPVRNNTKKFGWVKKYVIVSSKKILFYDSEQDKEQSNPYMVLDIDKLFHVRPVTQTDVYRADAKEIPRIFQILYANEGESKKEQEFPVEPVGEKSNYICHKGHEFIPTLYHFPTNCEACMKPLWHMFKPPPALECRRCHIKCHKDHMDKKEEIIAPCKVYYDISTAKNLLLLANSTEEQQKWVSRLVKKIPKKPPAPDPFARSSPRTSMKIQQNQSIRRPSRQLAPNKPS
The target is the same in assay [13]. To be noted: at 1 µM.
Assay [14] deals with Ribosomal protein S6 kinase alpha-1 (Homo sapiens) (UniProt Q15418). The note with it: at 0.1 µM.
Ribosomal protein S6 kinase alpha-1 (Homo sapiens), sequence (Q15418 whole entry): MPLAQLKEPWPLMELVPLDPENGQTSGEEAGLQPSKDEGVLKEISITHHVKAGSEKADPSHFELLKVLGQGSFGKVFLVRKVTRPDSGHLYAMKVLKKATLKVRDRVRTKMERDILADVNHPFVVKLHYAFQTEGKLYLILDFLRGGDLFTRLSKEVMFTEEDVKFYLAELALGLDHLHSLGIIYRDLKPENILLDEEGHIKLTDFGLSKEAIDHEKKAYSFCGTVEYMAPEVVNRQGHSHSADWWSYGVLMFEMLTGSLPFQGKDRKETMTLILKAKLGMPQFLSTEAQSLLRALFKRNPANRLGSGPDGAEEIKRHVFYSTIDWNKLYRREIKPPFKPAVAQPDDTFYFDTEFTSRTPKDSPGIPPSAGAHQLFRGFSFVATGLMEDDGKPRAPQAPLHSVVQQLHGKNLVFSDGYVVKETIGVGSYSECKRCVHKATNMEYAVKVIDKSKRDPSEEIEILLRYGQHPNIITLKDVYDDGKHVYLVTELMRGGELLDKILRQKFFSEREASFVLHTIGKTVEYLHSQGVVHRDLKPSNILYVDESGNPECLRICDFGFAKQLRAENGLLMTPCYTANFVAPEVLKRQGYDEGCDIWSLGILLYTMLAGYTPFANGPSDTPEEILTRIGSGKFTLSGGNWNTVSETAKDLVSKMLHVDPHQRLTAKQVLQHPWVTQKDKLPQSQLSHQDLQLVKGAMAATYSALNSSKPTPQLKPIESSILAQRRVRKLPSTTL
Assay [15] has the same target. The note with it: at 1 µM.
Assay [16] concerns the target Ribosomal protein S6 kinase alpha-3 (Homo sapiens) (UniProt P51812). The note with it: at 0.1 µM.
For assay [17] the target is unchanged. To be noted: at 1 µM.
The target of assay [18] is Ribosomal protein S6 kinase alpha-2 (Homo sapiens) (UniProt Q15349). To be noted: at 0.1 µM.
Ribosomal protein S6 kinase alpha-2 (Homo sapiens), sequence (Q15349 whole entry): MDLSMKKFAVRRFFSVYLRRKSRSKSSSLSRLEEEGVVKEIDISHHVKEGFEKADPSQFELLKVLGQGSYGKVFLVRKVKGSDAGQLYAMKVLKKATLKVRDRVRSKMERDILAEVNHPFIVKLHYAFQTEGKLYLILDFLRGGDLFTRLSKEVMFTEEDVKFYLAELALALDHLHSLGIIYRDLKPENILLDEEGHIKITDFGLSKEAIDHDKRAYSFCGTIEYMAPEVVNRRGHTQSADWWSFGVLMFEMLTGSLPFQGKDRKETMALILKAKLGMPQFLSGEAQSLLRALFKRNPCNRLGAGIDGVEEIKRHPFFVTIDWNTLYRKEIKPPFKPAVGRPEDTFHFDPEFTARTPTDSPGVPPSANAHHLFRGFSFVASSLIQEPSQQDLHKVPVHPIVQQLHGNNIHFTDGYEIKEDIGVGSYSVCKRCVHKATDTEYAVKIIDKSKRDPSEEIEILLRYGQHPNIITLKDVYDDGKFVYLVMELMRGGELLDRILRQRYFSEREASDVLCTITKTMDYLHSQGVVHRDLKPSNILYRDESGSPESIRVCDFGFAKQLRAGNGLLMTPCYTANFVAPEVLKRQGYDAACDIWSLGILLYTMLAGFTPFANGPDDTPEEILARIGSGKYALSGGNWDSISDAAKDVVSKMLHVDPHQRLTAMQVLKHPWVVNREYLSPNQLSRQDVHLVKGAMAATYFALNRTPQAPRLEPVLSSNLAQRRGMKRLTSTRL
For assay [19] the target is unchanged. The note with it: at 1 µM.
The target of assay [20] is Ribosomal protein S6 kinase alpha-6 (Homo sapiens) (UniProt Q9UK32). To be noted: at 0.1 µM.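 Also: reported value is the mean inhibition of RSK4, from the GSK PKIS kinase inhibitor screen.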

Ribosomal protein S6 kinase alpha-3 (Homo sapiens), sequence (P51812 whole entry): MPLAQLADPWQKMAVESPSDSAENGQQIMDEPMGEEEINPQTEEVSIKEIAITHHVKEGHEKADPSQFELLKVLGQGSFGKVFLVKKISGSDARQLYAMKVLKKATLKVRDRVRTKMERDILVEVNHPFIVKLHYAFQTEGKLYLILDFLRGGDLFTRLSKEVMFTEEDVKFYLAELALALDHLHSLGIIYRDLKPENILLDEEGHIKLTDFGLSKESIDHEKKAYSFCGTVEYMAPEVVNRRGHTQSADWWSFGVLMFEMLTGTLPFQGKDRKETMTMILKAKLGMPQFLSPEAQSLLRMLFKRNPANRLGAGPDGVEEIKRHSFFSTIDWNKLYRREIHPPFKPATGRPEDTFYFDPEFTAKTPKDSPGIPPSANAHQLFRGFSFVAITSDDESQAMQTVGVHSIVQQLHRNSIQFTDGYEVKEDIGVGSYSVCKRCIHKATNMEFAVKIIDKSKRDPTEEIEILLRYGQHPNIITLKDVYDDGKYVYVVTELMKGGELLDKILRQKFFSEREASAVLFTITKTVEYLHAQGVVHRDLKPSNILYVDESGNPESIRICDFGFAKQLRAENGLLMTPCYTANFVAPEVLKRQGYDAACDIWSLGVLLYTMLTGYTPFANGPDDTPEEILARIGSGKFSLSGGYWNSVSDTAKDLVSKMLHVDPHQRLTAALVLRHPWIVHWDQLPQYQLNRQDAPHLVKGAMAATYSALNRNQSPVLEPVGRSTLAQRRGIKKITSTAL

With `Cc1ccc(C(=O)NC2CCCCC2)cc1-c1ccc(C(=O)NCC2CC2)cc1`, the inhibition in [1] was determined as 2.9%; in assay [2], 2.25%; in assay [3] it was 2.53%; in assay [4], 4.55%; in assay [5], 4.23%; in assay [6], 2.62%. Further, the inhibition was 2.94% in [7]; 2.1% in assay [8]; 0.91% in assay [9]; 1.64% in [10]; 1.55% in assay [11]; 1.31% in assay [12]. Also, the inhibition was 1.7% in assay [13]; 1.59% in assay [14]; 0.15% in assay [15]; 1.12% in assay [16]; 0.57% in [17]; -1.41% in [18]. Moreover, the inhibition is 0.27% in [19] and -0.04% in assay [20].
As to `CCCN1CCC(Oc2cc(Nc3nc(Nc4cccc(F)c4C(N)=O)c4cc[nH]c4n3)c(OC)cc2Cl)CC1`, the inhibition worked out at 8.74% in assay [1]; 0.21% in [2]; 17.1% in [3]; 1.4% in assay [4]; 3.67% in assay [5]; 0.8% in [6]. For the same molecule, the inhibition was determined as 3.46% in assay [7]; 7.71% in [8]; 7.12% in [9]; 0.94% in assay [10]; 8.85% in assay [11]; 1.22% in [12]. For the same molecule, the inhibition in assay [13] was 7.48%; in assay [14] it was 0.01%; in [15], 7.33%; in assay [16], 0.89%; in assay [17], 3.26%; in [18], -0.12%. Further, the inhibition in assay [19] was found to be 0.95%; in [20] it was 1.35%.
As for `CN1CCC(C(=O)Nc2n[nH]c3nnc(-c4ccccc4)cc23)CC1`, the inhibition in assay [1] was found to be 6.42%; in assay [2], 4.65%; in assay [3] it was 5.47%; in assay [4] it was 3.6%; in assay [5], 5.14%; in [6], 2.49%. The inhibition in [7] came out at 4.4%; in [8] it was 3.15%; in assay [9], 6.09%; in assay [10], 7.45%; in [11] it was 1.3%; in [12] it was 3.27%. The inhibition in assay [13] came out at 7.43%; in assay [14], 2.04%; in assay [15] it was 3.41%; in [16], 1.58%; in assay [17] it was 3.98%; in assay [18], 2.42%. For the same molecule, the values for the inhibition in [19] and in assay [20] were 3.15% and 0.86%, respectively.
